26S disassembly = blocks ATP-dependent breakdown of the yeast 26S proteasome | anti-FLAG beads, GFP-proteasome disassembly, flow cytometry | 24,000 compounds, 0.2% hits | inhibition of disassembly, % (concentration not given with the values);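 active = inhibition of disassembly above about 33%, limit read from the data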;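 also: plate controls were ATP control with full disassembly for no effect and ATP-gamma-S intact proteasomes for full effect; higher percent means more bead fluorescence retained so stronger block of disassembly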
LNCaP diff act = activators of LNCaP prostate cell differentiation. flow cytometry side scatter, 4 d. side scatter shift, % at 10 µM. AID 795. 24,000 compounds, 0.56% hits;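 active = side scatter shift above 30%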;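 also: androgen-responsive LNCaP prostate cancer cells in charcoal-stripped serum medium; percent of cells past a gate set so DMSO wells show 10% shift; higher shift means more granular cells and more differentiation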
S aureus QS inh = S. aureus quorum sensing inhibition; inhibition, % at 2 µM; 24,000 compounds, 0.3% hits; S. aureus RN6390 RNAIII-GFP reporter, AIP-induced, flow cytometry 3 h;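 active = share of bacteria positive for the green fluorescent reporter and its mean brightness both inhibited by 50% or more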;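 also: 0% = AIP-stimulated control and 100% = unstimulated bacteria without AIP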
Numbers without * were called inactive; nt = no result given. The list is not random: actives were taken first. Their share in the collection is about 0.99%.

SMILES | 26S disassembly | LNCaP diff act | S aureus QS inh
CCC(=O)N1CCc2cc(Br)cc(S(=O)(=O)N3CCN(c4ccccn4)CC3)c21 | -1 | 1 | 6
CCc1nnc(NC=C2C(=O)OC(C)(C)OC2=O)s1 | 0 | 3 | 5
O=C(O)Cc1ccc(O)c(F)c1 | nt | nt | -3
COc1cccc(-c2nn(C)c3sc(C(=O)Nc4ccc5c(c4)OCCO5)cc23)c1 | 4 | 24 | 82*
CCOc1ccc(NC(=O)c2oc3ccccc3c2NC(=O)C(C)C)cc1 | 0 | 16 | -12
COc1ccc(-c2noc(CCC(=O)NCCCN3CCC(Cc4ccccc4)CC3)n2)cc1 | 65 | 32* | -1
COCCNC(=O)C1CCCN(c2nn3c(=O)cc(C)nc3s2)C1 (stereo unspecified) | 3 | 13 | 5
CCCOc1ccc(/C=c2\sc3nc(-c4ccco4)nn3c2=O)cc1OCC | 125* | 0 | -4
CCOC(=O)c1c(-c2ccc(C)o2)csc1NC(=O)CN1CCN(CC)CC1 | -11 | 34* | 0
CN(C)c1ccc(/C=C/C(O)=C2/C(=O)N(C)C3(C)CC2c2ccccc2O3)cc1 (stereo unspecified) | 85* | 6 | 1
Nc1c(C(O)(C(F)(F)F)C(F)(F)F)ccc2ccccc12 | -2 | 19 | 63*
COc1ccccc1CNC(=O)CS(=O)Cc1nc(-c2ccccc2C)oc1C (stereo unspecified) | 165* | 8 | 0
Cn1c(=O)n(CCc2ccccc2)c(=O)c2c1nc1n2CCN1c1ccccc1 | 0 | 3 | 4
O=C(CCn1cccc1)NCCc1ccc(Cl)cc1 | 4 | 9 | 4
COc1cccc(-c2nn(C)c3sc(C(=O)NCc4ccccn4)cc23)c1 | 4 | 3 | 0
CCOC(=O)CCC(=O)O[C@H]1[C@H](O[C@@H]2[C@@H](C)[C@H](O[C@H]3C[C@@](C)(OC)[C@@H](O)[C@H](C)O3)[C@@H](C)C(=O)O[C@H](CC)[C@@](C)(O)[C@H](O)[C@@H](C)C(=O)[C@H](C)C[C@@]2(C)O)O[C@H](C)C[C@@H]1N(C)C | 0 | 1 | 52*
N#Cc1cnc(SCCc2ccccc2)nc1N | 88* | 21 | -3
CCOC(=O)C1=C(C)N=c2s/c(=C\c3ccncc3)c(=O)n2C1c1ccc2c(c1)OCO2 (stereo unspecified) | 1 | 35* | -2
Cc1ccc(CNc2nc3ccccc3n3nnnc23)cc1 | 4 | 35* | 2
COc1ccc(-n2nnc3c(SCC(=O)N4CCCc5ccccc54)ncnc32)cc1 | 1 | 18 | 4
CCOC(=O)Cn1c(=O)oc2cc(S(=O)(=O)Nc3cc(OCC)ccc3OCC)ccc21 | 1 | 6 | 1
O=C1[C@@H]2C(c3ccccc3Cl)=NO[C@@H]2C(=O)N1Cc1ccccc1 | -1 | 6 | -9
Cc1ccc(S(=O)(=O)NC(C)C(c2cccs2)N2CCN(C)CC2)cc1 (stereo unspecified) | 1 | 17 | -1
O=C(CCn1c(=O)oc2ccccc21)NCCN1CCOCC1 | 0 | 6 | -1
Cc1cccc(NC(=O)c2sc3nc(-c4ccccc4)cn3c2C)n1 | 0 | 9 | 13
SMILES | 26S disassembly | LNCaP diff act | S aureus QS inh
Cc1c(C(=O)N2CCCc3ccccc32)oc2ccc(S(=O)(=O)N3CCOCC3)cc12 | 1 | 2 | 2
COc1ccc(-n2ncc3c(N4CCN(c5cccc(C)c5C)CC4)ncnc32)cc1 | 1 | 19 | -1
N#Cc1cnc(SCC(=O)c2ccccc2)nc1N | 15 | 7 | 0
COc1ccc(-c2nnc3ccc(SCC(=O)N4CCN(c5ccccc5)CC4)nn23)cc1 | 1 | 9 | 1
COc1cc(N2C(=O)NC3CC2(C)Oc2ccccc23)cc(OC)c1OC (stereo unspecified) | 0 | 6 | 2
Cn1c(C(=O)NCCCN2CCCC2=O)cc2c(=O)n3ccccc3nc21 | 1 | 7 | -2
COC(=O)c1ccccc1NC(=O)CN1C(=O)C2CCCN2c2ncc(Cl)cc21 (stereo unspecified) | 49* | 8 | 3
Cc1ccc(S(=O)(=O)N2CCCC2C(=O)OCc2ccco2)cc1 (stereo unspecified) | 7 | 9 | 0
CCc1c(C)nc(SCC(=O)Nc2ccc(Br)cc2)[nH]c1=O | -1 | 10 | 80*
CCOc1ccc(N2C(=O)CC(N3CC(C)OC(C)C3)C2=O)cc1 (stereo unspecified) | 1 | 3 | 0
COc1ccc(NC(=O)c2nc[nH]c2C(=O)Nc2ccccc2C)cc1 | -1 | 8 | -3
CSc1nc2ccc3nc(NC(=O)c4cccs4)sc3c2s1 | 1 | 25 | 0
CC(=O)c1ccc(OCC(O)CN2C(C)CCCC2C)cc1 (stereo unspecified) | -1 | 6 | 0
Cc1ccc(S(=O)(=O)Nc2cc(C(=O)NCCN3CCCC3)ccc2N2CCCCC2)cc1 | 105* | 22 | 3
CCCn1c(=NC(C)=O)c(C#N)cc2c(=O)n3cccc(C)c3nc21 | 67* | 14 | -5
Cc1ccc(NC(=O)C2CCN(S(=O)(=O)c3c(C)n[nH]c3C)CC2)nc1 | 1 | 10 | 0

From PubChem
